Screening data deposited in PubChem by several laboratories.
Most compounds without a hit are left out; they make up all but 1.8% or so of the library.
BH1578 lux ind: inducers of Vibrio cholerae quorum light production without autoinducers, primary screen, BH1578 luxS cqsA deficient, single point. activation, % at 18.7 µM. AID 588436, 2011. 350,000 compounds, 0.16% hits. V. cholerae BH1578 lux reporter, luminescence, 6 h; in the data active means activation mostly above about 9.7%, no sharp cut-off
Yp Topo-I inh: Yersinia pestis topoisomerase I inhibitors, primary screen, biochemical, cleavage product accumulation, plate reader, single point. Y. pestis Topo-I cleavage product accumulation. AID 504884, 2011. 360,000 compounds, 0.064% hits. DNA topoisomerase I (Yersinia pestis CO92). activity, % at 10 µM; in the data active means activity above about 50%, passing the limit was not always enough
VHR inh abs: VHR1 phosphatase inhibitors, primary screen, biochemical, absorbance, uHTS. Dual specificity protein phosphatase 3 (Homo sapiens), P51452. recombinant VHR phosphatase, pNPP absorbance. inhibition, % at 13.3 µM. 290,000 compounds, 0.52% hits; in the data active means inhibition above about 50%
Target sequence (P51452 whole entry, looked up): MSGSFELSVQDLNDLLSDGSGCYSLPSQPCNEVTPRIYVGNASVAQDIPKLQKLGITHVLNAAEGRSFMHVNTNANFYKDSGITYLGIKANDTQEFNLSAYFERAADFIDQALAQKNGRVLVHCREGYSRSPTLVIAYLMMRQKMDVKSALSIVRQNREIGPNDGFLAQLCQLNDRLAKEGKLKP
CCHFV vOTU inh: CCHFV vOTU protease inhibitors, primary screen, biochemical, Pep-AMC substrate, fluorescence | inhibition, % at 11.5 µM | 370,000 compounds, 0.55% hits | Crimean-Congo hemorrhagic fever virus L polyprotein viral ovarian tumor (vOTU) protease …; in the data active means inhibition above about 30%
PrPC surface inh: inhibitors of human cell surface prion protein PrPC, primary screen, cell-based, TR-FRET; TR-FRET read-out; inhibition, % at 13.8 µM; 370,000 compounds, 0.43% hits; Major prion protein (Homo sapiens), P04156; in the data active means inhibition above about 24%
MazF activator: activators of E. coli MazEF toxin-antitoxin RNase, primary screen, biochemical, fluorescence, uHTS; Endoribonuclease toxin MazF (Escherichia coli (strain K12)), P0AE70; activation, % at 20 µM; 350,000 compounds, 0.32% hits; FAM/BHQ RNA-DNA oligo cleavage fluorescence, 5 h; in the data active means activation above about 50%
Target sequence (P0AE70 whole entry, looked up): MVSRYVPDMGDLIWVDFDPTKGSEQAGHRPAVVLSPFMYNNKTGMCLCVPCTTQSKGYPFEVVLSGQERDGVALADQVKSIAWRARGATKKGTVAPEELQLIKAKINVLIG
Hits are given with their value; n = inactive; x = not tested or not shown; + = active, no number.

SMILES	BH1578 lux ind	Yp Topo-I inh	VHR inh abs	CCHFV vOTU inh	PrPC surface inh	MazF activator
COc1ccc(C(C(=O)NCC2CCCO2)N(C(=O)CNC(=O)c2ccco2)c2cc(C)ccc2C)cc1OC (centres undefined)	n	n	53	n	n	n
O=C(N/N=C/c1c[nH]c2ccccc12)c1ccc(Cl)cc1	n	n	n	n	n	n
C=CCn1cccc(C(=O)Nc2ccc(N(C)C)cc2)c1=O	n	n	56	n	n	n
O=C1NC(=O)/C(=C/c2ccc(-c3cccc([N+](=O)[O-])c3)o2)S1	n	n	n	n	n	n
CCN(C[C@H]1N[C@@](C)(C(=O)OC)[C@H]2C(=O)N(Cc3ccccc3)C(=O)[C@@H]12)S(=O)(=O)c1ccccc1	n	n	x	n	n	n
COc1ccc(-c2csc3ncnc(N4CCN(CCO)CC4)c23)cc1	n	n	56.9	n	n	n
CCN1CCN(c2ccc(S(=O)(=O)N3CCOCC3)cc2NC(=O)C(C)Oc2cccc(Cl)c2)CC1 (centres undefined)	n	n	x	n	n	n
O=C(C1CCCN(S(=O)(=O)c2ccccc2F)C1)N1CCN(Cc2ccccc2)CC1 (centres undefined)	x	x	x	n	n	x
O=C1/C(=C/c2ccc3c(c2)OCO3)SC(=S)N1CCC(=O)N(CCO)c1ccccc1	n	n	x	n	n	77
Cc1ccc(SCC(=O)OCC(=O)NC(C)c2ccc(Br)cc2)cc1 (centres undefined)	n	n	57	n	n	n
COc1cccc(OC(C)CCN2CCC(C(O)(c3ccccc3)c3ccccc3)CC2)c1 (centres undefined)	x	x	x	n	n	x
COc1cc2c(C#N)c(N3CCN(C)CC3)nc(N)c2c(N)n1	x	n	n	n	n	x
CCN(CC(=O)NCc1ccc(Cl)cc1)C(=O)CSc1ccc(Br)cc1	n	n	n	n	n	n
CCOC(=O)c1csc(NC(=O)C2CCCN(S(=O)(=O)c3ccc(C)cc3)C2)n1 (centres undefined)	x	x	x	n	n	x
Cc1nn(C)cc1C=NCCOCc1ccccc1	n	n	51.5	n	n	n
Cn1c(N)c(C(=O)COC(=O)c2ccco2)c(=O)n(C)c1=O	n	n	57.1	n	n	n
O=C(Nc1ccc(F)cc1)OCCCN1C(=O)CCC12CCCCC2	x	x	x	n	n	x
Cc1ccc(NC2CCCN(C(=O)CN3C(=O)CSC3=O)C2)cc1C (centres undefined)	n	n	53	n	n	n
CCCCOc1ccc(NC(=O)Nc2nnc(C)s2)cc1	n	n	57	n	n	n
CCOC(=O)/C=c1\s/c(=C\c2c(OC)ccc3ccccc23)c(=O)n1CC(=O)NCC1CCCO1 (centres undefined)	n	n	n	n	n	+
Cc1ccc(NC(=O)c2cc(S(=O)(=O)N3CCCCC3)ccc2N2CCOCC2)cc1S(=O)(=O)N(C)C	n	n	x	n	n	n
C/C(=N\NC(=O)c1cccnc1)c1ccccc1	n	n	59	n	n	n
Cc1ccc(S(=O)(=O)N2C[C@H]3C(=O)C[C@@H](c4ccc(Cl)cc4)N(S(=O)(=O)c4ccc(C)cc4)[C@H]3C[C@H]2c2ccc(Cl)cc2)cc1	x	x	x	n	n	x
COc1ccccc1NC(=O)c1ccc(C(=O)Nc2ccccc2OC)nc1	n	n	n	n	n	53
Cc1[nH]c2ccccc2c1/C=C(\C#N)C(=O)NCc1ccccc1	n	n	n	n	n	105.7
SMILES	BH1578 lux ind	Yp Topo-I inh	VHR inh abs	CCHFV vOTU inh	PrPC surface inh	MazF activator
Cc1cc(C(=O)OCC(=O)Nc2cc(Cl)ccc2C)c(C)o1	n	n	x	n	n	n
O=C(NNC(=O)c1ccc(NC(=O)c2ccccc2)cc1)c1ccc(F)cc1	n	n	n	n	n	n
COc1ccc(/C=C(/NC(=O)c2cccs2)C(=O)NC(C)(C)C)cc1OC	n	n	n	n	n	n
Cc1cccc(C(=O)Nc2cccc(-c3cnc4ccccc4n3)c2)c1	n	n	n	n	n	53
O=C(O)c1ccc(S(=O)(=O)c2ccc3c(c2)C(=O)N(c2ccc(Br)cc2)C3=O)cc1	n	n	n	n	n	n
Nc1ccc(C2(c3ccc(N)cc3)C(=O)Nc3ccccc32)cc1	n	n	53	n	n	n
COC(=O)[C@H](CC(C)C)N(CCc1cn(Cc2ccc(C)cc2)nn1)S(=O)(=O)c1ccccc1Br	x	x	x	n	n	x
O=C(Nc1ccc(Cl)cc1Cl)NC1CCN(S(=O)(=O)c2ccc(F)cc2)CC1	n	n	n	n	n	100.7
Cc1nn(C)c(C)c1CCC(=O)N1CCCC(C(=O)c2cccc(OC(C)C)c2)C1 (centres undefined)	n	n	51	n	n	n
COc1ccc(-c2nc(CS(=O)CC(=O)NCCCN3CCOCC3)c(C)o2)cc1OC (centres undefined)	n	n	56.7	n	n	n
O=C(N/C(=C/c1ccc(Br)cc1)C(=O)N1CCOCC1)c1ccco1	n	n	n	n	n	n
COc1ccc(/C=C(\NC(=O)c2cccs2)C(=O)NN)cc1OC	n	n	52.0	n	n	n
O=C(NC1CCCCC1)C(c1ccnc2ccccc12)N1CCc2ccccc2C1 (centres undefined)	x	x	x	76	n	x
CN1C(=O)C(CC(=O)O)S/C1=N\N=C\c1ccc(O)cc1O (centres undefined)	n	n	n	n	n	n
Cc1ccc(CNC(=O)O[C@H]2CC[C@@]34CCCN3C(=O)CCC[C@H]4C2)cc1	x	x	x	x	n	x
CCN1/C(=C/c2ccc3cc(C)ccc3[n+]2CC)Sc2cc(C)ccc21	n	n	n	n	n	75
CC(C)=CCC/C(C)=C/CNCC(=O)N1c2ccccc2[C@]2(C)C[C@@H]3C(=O)N(C/C=C(\C)CCC=C(C)C)CC(=O)N3[C@H]12	x	x	x	n	n	x
Nc1cc(=O)[nH]c(SCC(=O)N2N=C(c3ccc4ccccc4c3)CC2c2ccccc2)n1 (centres undefined)	n	53	n	n	n	n
CC(=O)c1cccc(NC(=O)NCc2ccc3c(c2)OCO3)c1	n	n	n	n	n	n
COc1ccc(CN2C(=O)N3Cc4ccc(C)cc4C3CS2(=O)=O)cc1 (centres undefined)	x	x	x	n	n	x
Cc1cc(C)c(C(=O)N2CCCC(Nc3ccc(C)c(C)c3)C2)o1 (centres undefined)	n	n	53	n	n	n
O=C1c2cccn2CC2Cc3ccccc3N12 (centres undefined)	x	x	x	x	n	x
COc1cc(CNC2CCCC2)cc(Br)c1OCC(=O)Nc1ccccc1C	n	n	n	n	n	n
CCOC(=O)NCc1ccc2c(c1)cc(C)n2C	n	n	51	n	n	n
CSc1nnc(N2C(=O)C(O)=C(C(=O)c3ccco3)C2c2ccccc2)s1 (centres undefined)	n	n	n	n	n	54
CCOC(=O)[C@]12Cc3cc(C)ccc3[C@H]1N(C1CCCCC1)C(=O)c1cc(OC)ccc12	x	x	x	n	38	x
COC(=O)C1CN(Cc2cn(Cc3ccc(Cl)cc3)nn2)CCS(=O)(=O)N1Cc1ccc(C)cc1 (centres undefined)	x	x	x	n	n	x
CC1CN(C(=O)COC(=O)c2ccc(F)cc2Cl)CC(C)O1 (centres undefined)	n	n	50	n	n	n
